PubChem BioAssay (Tox21)
“And” between values parts separate entries of the source, which are not always exact repeats. Identical values can stand only once. Results filed as inconclusive are left out. Where a call stands in place of a potency, no number is given. Some compounds were tested as several samples or in several runs, with calls that do not always agree. The source made the active and inactive calls. Unless noted, calls come from the whole dose curve; as a rule, active = well fitted curve in the direction sought with a large enough effect in the repeat runs; inconclusive = weak or mixed curves; inactive = no such curve, though single readings can be large; an effect the other way counts as inactive or inconclusive.

Experiments:
[1] = target: Thyrotropin-releasing hormone receptor (Homo sapiens) (UniProt P34981); assay: qHTS assay to identify small molecule agonists of the thyrotropin-releasing hormone receptor (TRHR) signaling pathway (AID 1346891; calls by dose curve;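 note: HEK293 cells expressing TRHR with calcium dye readout; series mostly up to about 58 µM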)
Chain of Thyrotropin-releasing hormone receptor (Homo sapiens) (P34981 whole entry, looked up): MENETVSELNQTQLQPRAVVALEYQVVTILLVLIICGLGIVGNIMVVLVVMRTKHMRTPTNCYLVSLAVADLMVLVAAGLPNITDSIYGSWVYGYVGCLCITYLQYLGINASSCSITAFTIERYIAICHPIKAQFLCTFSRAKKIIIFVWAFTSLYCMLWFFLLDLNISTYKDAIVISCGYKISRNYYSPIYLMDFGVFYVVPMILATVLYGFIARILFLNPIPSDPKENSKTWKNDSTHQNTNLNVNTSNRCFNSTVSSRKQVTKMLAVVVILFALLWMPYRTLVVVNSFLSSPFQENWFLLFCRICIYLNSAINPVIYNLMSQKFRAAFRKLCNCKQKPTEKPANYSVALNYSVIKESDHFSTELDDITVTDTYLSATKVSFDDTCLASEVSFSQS
In short: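 Cells: TRHR-Hek293, seeded and incubated 18 h. Dye loading: 2 h at 37 °C. Compound added from DMSO stock by pin tool. Read-out: kinetic calcium fluorescence over 3 min.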

[2] = Human pregnane X receptor (PXR) small molecule agonists, qHTS cell viability counter screen (AID 1346977); note: nearly all actives have a fitted effect of over 50% in size; note: potency is the fitted concentration of half-maximal effect
In short: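 Cytotoxicity counter screen run in the same wells as the PXR luciferase assay, using PXR-Luc HepG2 cells in charcoal-stripped serum medium. Viability: CellTiter-Fluor fluorescence after 24hr compound treatment.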

[3] = Caspase-3/7 induction in HepG2 cells by small molecules, qHTS assay (AID 1346978); note: nearly all actives have a fitted effect of over 15% in size
In short: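 Wild-type HepG2 cells (2,000/well) were settled 5 h at 37 C, 5% CO2, then exposed to compounds in DMSO for 17 h. Caspase-3/7 activity was read by luminescence 30 min after adding Caspase-Glo 3/7 reagent at room temperature.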

[4] = Caspase-3/7 induction in CHO-K1 cells by small molecules, qHTS cell viability counter screen (AID 1346979); note: nearly all actives have a fitted effect of over 35% in size; note: potency is the fitted concentration of half-maximal effect
In short: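 Cytotoxicity counter screen run in parallel with the caspase-3/7 assay: CHO-K1 cells, 16hr compound treatment at 37C, then CellTiter-Fluor for 1hr before fluorescence reading.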

[5] = Caspase-3/7 induction in CHO-K1 cells by small molecules, qHTS assay (AID 1346980); note: nearly all actives have a fitted effect of over 15% in size; note: potency is the fitted concentration of half-maximal effect
In short: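 Wild-type cells were seeded at 1,500 per well and settled 5 hr at 37 C, 5% CO2, then exposed to DMSO-dissolved compounds for 17 hr. Caspase-Glo 3/7 reagent was added, and luminescence was read after 30min at room temperature.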

[6] = Caspase-3/7 induction in HepG2 cells by small molecules, qHTS cell viability counter screen (AID 1346981); note: nearly all actives have a fitted effect of over 30% in size; note: potency is the fitted concentration of half-maximal effect
In short: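 In this quantitative HTS counter screen, compounds delivered in DMSO were left on unmodified HepG2 cells for 16 hr at 37 C. Viability was then determined fluorometrically with CellTiter-Fluor, in parallel with caspase-3/7 induction in the same wells.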

[7] = target: Nuclear receptor subfamily 1 group I member 2 (Rattus norvegicus) (UniProt Q9R1A7); assay: Rat pregnane X receptor (rPXR) activation by small molecules, qHTS assay (AID 1346983); conditions: rPXR luciferase reporter cells, One-Glo luminescence, 24 h; max activation: stronger effect = higher value; note: nearly all actives have a fitted effect of over 20% in size; note: potency is the fitted concentration of half-maximal effect
Chain of Nuclear receptor subfamily 1 group I member 2 (Rattus norvegicus) (Q9R1A7 whole entry, looked up): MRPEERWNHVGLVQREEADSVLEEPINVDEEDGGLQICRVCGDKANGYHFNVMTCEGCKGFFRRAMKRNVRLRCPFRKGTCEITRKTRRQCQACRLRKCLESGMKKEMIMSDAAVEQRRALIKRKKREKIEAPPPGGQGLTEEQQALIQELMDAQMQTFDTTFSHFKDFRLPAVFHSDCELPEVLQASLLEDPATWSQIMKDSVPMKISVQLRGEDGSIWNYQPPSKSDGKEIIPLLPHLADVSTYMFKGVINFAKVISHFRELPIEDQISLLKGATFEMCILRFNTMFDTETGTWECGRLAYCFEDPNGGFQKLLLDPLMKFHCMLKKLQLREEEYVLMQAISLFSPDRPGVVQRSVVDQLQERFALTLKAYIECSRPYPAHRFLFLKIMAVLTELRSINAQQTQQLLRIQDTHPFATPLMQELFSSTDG
In short: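 Cell-based rPXR luciferase reporter assay, 2,000 cells per well, rested 5hr at 37 C before compound addition in DMSO, then 24 hr at 37 C. One-Glo reagent was added and luminescence read after 30 min at room temperature.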

[8] = target: Nuclear receptor subfamily 1 group I member 2 (Homo sapiens) (UniProt O75469); assay: Human pregnane X receptor (PXR) small molecule agonists, qHTS assay (AID 1346982); note: nearly all actives have a fitted effect of over 35% in size; note: potency is the fitted concentration of half-maximal effect
Chain of Nuclear receptor subfamily 1 group I member 2 (Homo sapiens) (O75469 whole entry, looked up): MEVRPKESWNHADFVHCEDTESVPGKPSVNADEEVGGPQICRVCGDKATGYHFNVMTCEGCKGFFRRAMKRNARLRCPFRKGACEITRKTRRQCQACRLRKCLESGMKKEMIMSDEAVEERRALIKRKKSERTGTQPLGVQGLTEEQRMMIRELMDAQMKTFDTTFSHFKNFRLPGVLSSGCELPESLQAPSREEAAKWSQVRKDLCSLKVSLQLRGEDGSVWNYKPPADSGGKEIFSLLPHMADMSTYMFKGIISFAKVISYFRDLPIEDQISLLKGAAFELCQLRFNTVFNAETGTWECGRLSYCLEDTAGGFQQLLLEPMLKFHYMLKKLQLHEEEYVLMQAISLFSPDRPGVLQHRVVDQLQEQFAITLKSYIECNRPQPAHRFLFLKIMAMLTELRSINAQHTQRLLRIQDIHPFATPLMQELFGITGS
In short: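 Reporter HepG2 cells expressing PXR-Luc are cultured in charcoal-stripped FBS (5%), treated with compounds for 24 hr at 37 C, and assayed by ONE-Glo luminescence after 30 min at room temperature.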

[9] = target: Nuclear receptor subfamily 1 group I member 2 (Homo sapiens) (UniProt O75469); assay: Human pregnane X receptor (PXR) activation by small molecules, qHTS assay (AID 1346985); note: nearly all actives have a fitted effect of over 40% in size
In short: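 DPX-2 cells (HepG2 co-transfected with a PXR response element and a CYP3A4-promoter luciferase construct) were seeded at 2,000 per well, rested 5 hr at 37C, then exposed to DMSO-dissolved compounds for 24 hr. Activation was read as luciferase luminescence.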

[10] = target: Nuclear receptor subfamily 1 group I member 2 (Homo sapiens) (UniProt O75469); assay: CYP3A4 induction through human pregnane X receptor (PXR) by small molecules, qHTS assay (AID 1346984); note: nearly all actives have a fitted effect of over 40% in size
In short: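 Induction measured in HepG2-based DPX-2 cells co-expressing human PXR and a CYP3A4 promoter-driven luciferase. After a 24-hour compound exposure, cells received CYP3A4 luciferin substrate at 3uM final for 3 hours, and light output was then recorded.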

With COC(=O)Nc1nc2ccc(Sc3ccccc3)cc2[nH]1 the Potency [1] was “inactive”, the Potency [2] was “inactive” and the Potency [3] was “inactive”. The Potency [4] was 30.6 µM (active) and 10.6 µM (active), the Potency [5] was 54.5 µM (active) and the Potency [6] was “inactive”. For the same compound, the Potency [7] was 1.26 µM (active).

For Clc1cc(Cl)c(Cl)cc1Cl, the Potency [2] was “inactive”, the Potency [3] was “inactive” and the Potency [4] was “inactive”. The Potency [5] was “inactive”, the Potency [6] was “inactive” and the Potency [8] was “inactive”.

In the case of CC1(C)O[C@@H]2C[C@H]3[C@@H]4C[C@H](F)C5=CC(=O)CC[C@]5(C)[C@H]4[C@@H](O)C[C@]3(C)[C@]2(C(=O)CO)O1, the Potency [1] is reported as “inactive”, the Potency [2] is reported as “inactive” and the Potency [3] is reported as “inactive”. For the same compound, the Potency [4] was “inactive”, the Potency [5] was “inactive” and the Potency [6] was “inactive”. For the same compound, the Potency [8] was 11.9 µM (active) and the outcome [9] was “inactive”.

In the case of CCCCC/C=C\C/C=C\CCCCCCCC(=O)OC, the Potency [2] is reported as “inactive”, the Potency [3] is reported as “inactive” and the Potency [4] is reported as “inactive and 61.1 µM (active)”. The Potency [5] was “inactive” and the Potency [6] was “inactive”.

In the case of CCCCOCCOCCOC(=O)CCCCC(=O)OCCOCCOCCCC, the Potency [2] is reported as “inactive”, the Potency [3] is reported as “inactive” and the Potency [4] is reported as “inactive”. For the same compound, the Potency [5] was “inactive” and the Potency [6] was “inactive”.

For Nc1c(S(=O)(=O)O)cc(Br)c2c1C(=O)c1ccccc1C2=O, the Potency [2] was 31.3 µM (active) and 27.3 µM (active), the Potency [3] was “inactive” and the Potency [4] was 48.6 µM (active). The Potency [5] was “inactive” and the Potency [6] was “inactive and 48.6 µM (active)”.

In the case of CCc1ccccc1O, the Potency [2] is reported as “inactive”, the Potency [3] is reported as “inactive” and the Potency [4] is reported as “inactive”. For the same compound, the Potency [5] was “inactive” and the Potency [6] was “inactive”.

For CC(C)(C)C(=O)C1C(=O)c2ccccc2C1=O, the Potency [2] was 50.1 µM (active), the Potency [3] was “inactive” and the Potency [4] was 27 µM (active) and 43.3 µM (active). For the same compound, the Potency [5] was “inactive” and the Potency [6] was 60.5 µM (active).

With Cc1cc(NS(=O)(=O)c2ccc(N)cc2)no1 the Potency [2] was “inactive”, the Potency [3] was “inactive” and the Potency [4] was “inactive”. The Potency [5] was “inactive” and the Potency [6] was “inactive”.

For NCc1cccc(CN)c1, the Potency [2] was “inactive”, the Potency [3] was “inactive” and the Potency [4] was “inactive”. For the same compound, the Potency [5] was “inactive” and the Potency [6] was “inactive”.

In the case of CC1COc2ccccc2N1C(=O)C(Cl)Cl (centres undefined), the Potency [2] is reported as 39.8 µM (active), the Potency [3] is reported as “inactive” and the Potency [4] is reported as 27.3 µM (active) and 30.6 µM (active). For the same compound, the Potency [5] was “inactive” and the Potency [6] was 61 µM (active) and 27.3 µM (active).

In the case of C=C(C)C(=O)OCCCCCC, the Potency [2] is reported as “inactive”, the Potency [3] is reported as “inactive” and the Potency [4] is reported as “inactive”. The Potency [5] was “inactive” and the Potency [6] was “inactive”.

With O=C(Cl)c1c(Cl)c(Cl)c(C(=O)Cl)c(Cl)c1Cl the Potency [2] was “inactive”, the Potency [3] was “inactive” and the Potency [4] was “inactive”. The Potency [5] was “inactive”, the Potency [6] was “inactive” and the Potency [8] was “inactive”.

In the case of CCc1ccc(O)cc1, the Potency [2] is reported as “inactive”, the Potency [3] is reported as “inactive” and the Potency [4] is reported as “inactive”. The Potency [5] was “inactive” and the Potency [6] was “inactive”.

For Cc1ccc(N)c(S(=O)(=O)O)c1, the Potency [2] was “inactive”, the Potency [3] was “inactive” and the Potency [4] was “inactive”. For the same compound, the Potency [5] was “inactive” and the Potency [6] was “inactive”.

In the case of CC(=O)[C@@]1(O)CC[C@H]2[C@@H]3CCC4=CC(=O)CC[C@]4(C)[C@H]3CC[C@@]21C, the Potency [1] is reported as “inactive”, the Potency [3] is reported as “inactive” and the Potency [4] is reported as “inactive”. The Potency [5] was “inactive” and the Potency [6] was “inactive”.

In the case of Oc1ccc2ccccc2c1, the Potency [2] is reported as “inactive”, the Potency [3] is reported as “inactive” and the Potency [4] is reported as “inactive”. The Potency [5] was “inactive” and the Potency [6] was “inactive”.

With COCC(=O)O the Potency [2] was “inactive”, the Potency [3] was “inactive” and the Potency [4] was “inactive”. The Potency [5] was “inactive” and the Potency [6] was “inactive”.

With c1ccc2ccccc2c1 the Potency [1] was “inactive”, the Potency [2] was “inactive” and the Potency [3] was “inactive”. The Potency [4] was “inactive”, the Potency [5] was “inactive” and the Potency [6] was “inactive”. The max activation [7] was -0.655% (inactive), the outcome [10] was “inactive” and the outcome [9] was “inactive”.

In the case of O=S(=O)(Oc1ccc(Cl)cc1Cl)c1ccccc1, the Potency [2] is reported as “inactive”, the Potency [3] is reported as “inactive” and the Potency [4] is reported as “inactive”. For the same compound, the Potency [5] was “inactive” and the Potency [6] was “inactive”.

In the case of Cc1cc(=O)[nH]c(C(C)C)n1, the Potency [2] is reported as “inactive”, the Potency [3] is reported as “inactive” and the Potency [4] is reported as “inactive”. The Potency [5] was “inactive” and the Potency [6] was “inactive”.

For NC(=O)NNc1ccccc1, the Potency [1] was “inactive”, the Potency [2] was “inactive” and the Potency [3] was “inactive”. The Potency [4] was “inactive”, the Potency [5] was “inactive” and the Potency [6] was “inactive”. For the same compound, the max activation [7] was -0.925% (inactive) and 0.997% (inactive).

With CCCCOCCO the Potency [2] was “inactive”, the Potency [3] was “inactive” and the Potency [4] was “inactive”. The Potency [5] was “inactive”, the Potency [6] was “inactive” and the Potency [8] was “inactive”.

In the case of Oc1c(Cl)cc(Cl)c(Cl)c1Cl, the Potency [3] is reported as “inactive”, the Potency [5] is reported as “inactive” and the Potency [8] is reported as 59.8 µM (active) and 54.5 µM (active).

In the case of CC(=O)CCc1ccccc1, the Potency [2] is reported as “inactive”, the Potency [3] is reported as “inactive” and the Potency [4] is reported as “inactive”. For the same compound, the Potency [5] was “inactive”, the Potency [6] was “inactive” and the Potency [8] was “inactive”.

For S=c1nc[nH]c2nc[nH]c12, the Potency [2] was “inactive”, the Potency [3] was “inactive” and the Potency [4] was “inactive”. For the same compound, the Potency [5] was “inactive”, the Potency [8] was “inactive” and the max activation [7] was -6.82% (inactive). The outcome [10] was “inactive”.

In the case of O=S(=O)(O)c1cc(S(=O)(=O)O)c2c(N=Nc3ccccc3)c(O)ccc2c1, the Potency [2] is reported as 39.8 µM (active) and 54.5 µM (active), the Potency [3] is reported as “inactive” and the Potency [4] is reported as 54.7 µM (active) and 34.4 µM (active). The Potency [5] was “inactive”, the Potency [6] was 54.7 µM (active) and 54.5 µM (active) and the Potency [8] was “inactive”.

In the case of C=C1CC[C@H](O)CC1=C/C=C1\CCC[C@]2(C)[C@@H]([C@H](C)/C=C/[C@H](C)C(C)C)CC[C@@H]12, the Potency [2] is reported as “inactive”, the Potency [3] is reported as “inactive” and the Potency [4] is reported as 54 µM (active) and 48.6 µM (active). The max activation [7] was -1.33% (inactive), the outcome [10] was “inactive” and the outcome [9] was “inactive”.

With CCOC(=O)[C@H](CCc1ccccc1)N[C@@H](C)C(=O)N1Cc2ccccc2C[C@H]1C(=O)O the Potency [2] was “inactive”, the Potency [3] was “inactive” and the Potency [5] was “inactive”. The Potency [6] was “inactive”, the Potency [8] was 30.9 µM (active) and 11.9 µM (active) and the max activation [7] was -0.751% (inactive). The outcome [10] was “inactive” and the outcome [9] was “inactive”.

In the case of O=C1O[C@H](CO)[C@@H](O)[C@H](O)[C@H]1O, the Potency [2] is reported as “inactive”, the Potency [3] is reported as “inactive” and the Potency [4] is reported as “inactive”. The Potency [5] was “inactive”, the Potency [6] was “inactive” and the Potency [8] was “inactive”. For the same compound, the max activation [7] was 1.43% (inactive), the outcome [10] was “inactive” and the outcome [9] was “inactive”.
